According to PubChem BioAssay (EPA / NIEHS):
Inconclusive results are not listed. Calls of active or inactive are those of the source. How the source made its calls: active means hit-call score of the fitted dose curve at least 0.9, where 1 is the maximum; inconclusive means response in the unintended direction; inactive means score below 0.9.

test: ACEA_ER_80hr: ACEA Biosciences xCELLigence Real-Time Cell Analysis on Estrogen Receptor Agonism for Proliferation (AID 2282667); conditions: T47D proliferation, impedance (xCELLigence), 80 h
In short: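 T47D human breast cells were seeded on electrode plates, monitored overnight, then exposed continuously to compounds in eight-point 1:4 dilutions from 100 uM (max 0.5% DMSO). Impedance-based growth was read at 80 h, fitted upward relative to DMSO.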

Question: Which outcome does the source give for CC(c1cc(C(C)(C)C)cc(C(C)(C)C)c1O)c1cc(C(C)(C)C)cc(C(C)(C)C)c1O here?
Answer: inactive

Question: With C=CCCCCCCCCOC(C)=O as the compound, how does the outcome read?
Answer: inactive

Question: With CC(Cl)COP(=O)(OCC(C)Cl)OCC(C)Cl (stereo not given) as the compound, how does the outcome read?
Answer: inactive

Question: With C[Si]1(C)O[Si](C)(C)O[Si](C)(C)O[Si](C)(C)O[Si](C)(C)O1 as the compound, how does the outcome read?
Answer: inactive

Question: With O=C(C=Cc1ccccc1)OCCc1ccccc1 as the compound, how does the outcome read?
Answer: inactive

Question: For CC(C)c1ccc(O)c(C(C)C)c1, which outcome is on record?
Answer: inactive

Question: Which outcome does the source give for CC(=O)OCCc1ccccc1 here?
Answer: inactive

Question: With CCC1COC(=O)O1 (stereo not given) as the compound, how does the outcome read?
Answer: inactive

Question: For CCCCCCCCCC(C)=O, which outcome is on record?
Answer: inactive

Question: For Cc1c[nH]c(=O)[nH]c1=O, which outcome is on record?
Answer: inactive

Question: For O=C(O)CC(C(=O)O)S(=O)(=O)O (stereo not given), which outcome is on record?
Answer: inactive

Question: With C=CC(=O)OCCCCCCCCCC as the compound, how does the outcome read?
Answer: inactive

Question: With CC(=O)CC(=O)Nc1ccccc1C as the compound, how does the outcome read?
Answer: inactive

Question: Which outcome does the source give for CCCC(CC)c1ccccc1 (stereo not given) here?
Answer: inactive

Question: With COc1cc(O)c(C(=O)c2ccccc2)cc1S(=O)(=O)O as the compound, how does the outcome read?
Answer: inactive

Question: For O=C1CCCN1C1CCCCC1, which outcome is on record?
Answer: inactive

Question: For CC1CCC(C(C)(C)S)C(=O)C1 (stereo not given), which outcome is on record?
Answer: inactive

Question: With COC(=O)c1ccc(C(=O)OC)c(C(=O)OC)c1 as the compound, how does the outcome read?
Answer: inactive

Question: For CCC(C)c1ccccc1 (stereo not given), which outcome is on record?
Answer: inactive

Question: For O=S(=O)(O)c1ccc(Nc2nc(Nc3ccc(C=Cc4ccc(Nc5nc(Nc6ccc(S(=O)(=O)O)cc6)nc(N(CCO)CCO)n5)cc4S(=O)(=O)O)c(S(=O)(=O)O)c3)nc(N(CCO)CCO)n2)cc1, which outcome is on record?
Answer: inactive

Question: With CC(C)(CO)COC(=O)C(C)(C)CO as the compound, how does the outcome read?
Answer: inactive

Question: Which outcome does the source give for Clc1cc(Cl)c(Cl)c(Cl)c1Cl here?
Answer: inactive

Question: Which outcome does the source give for O=C(O)C1CCC(C(=O)O)CC1 (stereo not given) here?
Answer: inactive

Question: With CC1=CP(=O)(c2ccccc2)CC1 (stereo not given) as the compound, how does the outcome read?
Answer: inactive

Question: With Cc1cc(=O)[nH]c(=O)[nH]1 as the compound, how does the outcome read?
Answer: inactive

Question: Which outcome does the source give for CC(C)(C)C1CCC(=O)CC1 here?
Answer: inactive

Question: With CCCCNS(=O)(=O)c1ccc(C)cc1 as the compound, how does the outcome read?
Answer: inactive

Question: For CCOC(=O)c1ccccc1C, which outcome is on record?
Answer: inactive

Question: With c1ccc2sc(SSN3CCOCC3)nc2c1 as the compound, how does the outcome read?
Answer: inactive

Question: For CC(C)CCOCc1ccccc1, which outcome is on record?
Answer: inactive

Question: With COc1ccc(-c2coc3cc(O)cc(O)c3c2=O)cc1 as the compound, how does the AC50 read?
Answer: 0.673 µM (active)

Question: For O=C(O)/C=C/c1ccccc1, which AC50 is on record?
Answer: 2.06 µM (active)

Question: For Nc1ccc(C(=O)O)cc1, which AC50 is on record?
Answer: 50 µM (active)

Question: With CCCCC(CC)COS(=O)(=O)O (stereo not given) as the compound, how does the outcome read?
Answer: inactive

Question: Which outcome does the source give for CC(C)[N+](C)(CCOC(=O)C1c2ccccc2Oc2ccccc21)C(C)C here?
Answer: inactive
